The list shows a part of the results. No count for the full screen is at hand.
B1: HC1711 (peptide)
chain: CAMEDCSQHLAGNASASA
B2: HC682 (peptide)
chain: CAIITSLTGRAGNASASA
B3: HC2273 (peptide)
chain: CARLEVVTSTAGNASASA
B4: FS-1755 (peptide)
chain: CARNARIVHLAGNASASA
B5: FS-3002 (peptide)
chain: CARNARHADGAGNASASA
B6: FS-2429 (peptide)
chain: CARLARFADGAGNASASA
B7: FS-3003 (peptide)
chain: CARNARNVSQAGNASASA
B8: HC199 (peptide)
chain: CAAQPGYPWPAGNASASA
B9: HC1237 (peptide)
chain: CAEYPVGSQLAGNASASA
B10: HC2572 (peptide)
chain: CASTPCSAHEAGNASASA
B11: HC1012 (peptide)
chain: CAREFDEMEEAGNASASA
B12: FS-3036 (peptide)
chain: CARQKRSIHEAGNASASA
B13: FS-1813 (peptide)
chain: CAVEKRGVHEAGNASASA
B14: FS-3260 (peptide)
chain: CARQKRSMEEAGNASASA
B15: FS-2244 (peptide)
chain: CARVNRSVHEAGNASASA
B16: FS-2174 (peptide)
chain: CARQTRSSTEAGNASASA
B17: FS-2587 (peptide)
chain: CARQKRSINLAGNASASA
B18: HC816 (peptide)
chain: CADIIICDECAGNASASA
B19: FS-2754 (peptide)
chain: CARQKRIIGGAGNASASA
B20: FS-2443 (peptide)
chain: CARQIRGLEEAGNASASA
B21: FS-2507 (peptide)
chain: CARQKRSIVVAGNASASA
B22: FS-3035 (peptide)
chain: CARQKREIDVAGNASASA
B23: FS-1767 (peptide)
chain: CARQIRYSVPAGNASASA
B24: HC583 (peptide)
chain: CAWLQYFLTRAGNASASA
B25: HC516 (peptide)
chain: CASWAIKWEYAGNASASA
B26: FS-2412 (peptide)
chain: CARDQRDKDGAGNASASA
B27: FS-1709 (peptide)
chain: CARGLRSIMEAGNASASA
B28: FS-1858 (peptide)
chain: CARKRRSQDGAGNASASA
B29: FS-2411 (peptide)
chain: CARAVRSINEAGNASASA
B30: FS-2272 (peptide)
chain: CARKRRSKSRAGNASASA
B31: FS-2539 (peptide)
chain: CAETKRSINEAGNASASA
B32: FS-2346 (peptide)
chain: CARKRRDTGGAGNASASA
B33: HC1938 (peptide)
chain: CATTPCSGSTAGNASASA
B34: HC153 (peptide)
chain: CAEVVTETWVAGNASASA
B35: HC240 (peptide)
chain: CAEDGVNYATAGNASASA
B36: FS-2410 (peptide)
chain: CARALRLVDGAGNASASA
B37: FS-1733 (peptide)
chain: CARKRRQSEGAGNASASA
B38: HC1499 (peptide)
chain: CATERLYVGGAGNASASA
B39: FS-941 (peptide)
chain: CALNPREKKDAGNASASA
B40: FS-739 (peptide)
chain: CAYPVREKKDAGNASASA
B41: FS-91 (peptide)
chain: CASKSRIKKDAGNASASA
B42: FS-2216 (peptide)
chain: CARKRRLVAPAGNASASA
B43: FS-2248 (peptide)
chain: CAKTRRSVDGAGNASASA
B44: FS-2284 (peptide)
chain: CARPKRKVAPAGNASASA

Molecular target: furin, P09958
Experiment: furin cleavage Z-score vs untreated control; higher = more cleavage, active = 3.5 or more, inactive = 1 or less, 8 variable residues between constant flanks
Method in brief: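 Read counts from sequencing released DNA gave abundance for each bead-bound 8-mer peptide–cDNA fusion cut by purified furin over 7.5, 15 or 30 min. The cleavage Z-score compares log counts with furin-free reactions after lowess adjustment and median absolute deviation scaling.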
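Also: purified furin at 1:10 enzyme:substrate in 50 mM HEPES pH 7.5.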

furin, P09958, sequence (P09958 whole entry): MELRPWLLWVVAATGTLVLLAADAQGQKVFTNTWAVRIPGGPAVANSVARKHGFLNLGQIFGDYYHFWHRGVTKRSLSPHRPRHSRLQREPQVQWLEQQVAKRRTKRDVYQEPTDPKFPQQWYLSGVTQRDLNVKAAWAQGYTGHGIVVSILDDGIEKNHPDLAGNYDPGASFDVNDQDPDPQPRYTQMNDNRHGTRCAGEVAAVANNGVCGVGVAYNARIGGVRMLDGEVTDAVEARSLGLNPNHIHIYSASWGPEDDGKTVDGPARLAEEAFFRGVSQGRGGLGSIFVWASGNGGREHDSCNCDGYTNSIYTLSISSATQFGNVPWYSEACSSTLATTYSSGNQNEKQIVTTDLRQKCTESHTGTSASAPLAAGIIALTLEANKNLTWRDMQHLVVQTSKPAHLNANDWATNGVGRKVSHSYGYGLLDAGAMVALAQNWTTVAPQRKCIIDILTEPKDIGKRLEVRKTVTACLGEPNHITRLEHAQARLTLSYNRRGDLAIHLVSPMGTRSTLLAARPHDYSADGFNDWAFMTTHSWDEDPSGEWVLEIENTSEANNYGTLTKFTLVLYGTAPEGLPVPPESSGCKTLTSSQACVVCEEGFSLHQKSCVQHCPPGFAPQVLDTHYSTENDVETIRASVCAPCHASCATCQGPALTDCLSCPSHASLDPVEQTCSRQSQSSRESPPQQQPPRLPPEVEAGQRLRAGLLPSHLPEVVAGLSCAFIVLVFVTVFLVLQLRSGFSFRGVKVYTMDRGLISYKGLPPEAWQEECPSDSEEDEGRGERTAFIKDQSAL

Row | Sequence | furin cleavage Z-score (7.5 min) | furin cleavage Z-score (15 min) | furin cleavage Z-score (30 min)
1 | B1 | 0.722 (inactive) | 2.02 | 1.16
2 | B2 | -0.473 (inactive) | 0.458 (inactive) | 0.0661 (inactive)
3 | B3 | 0.609 (inactive) | 1.11 | -1.08 (inactive)
4 | B4 | 0.861 (inactive) | 0.108 (inactive) | -0.00636 (inactive)
5 | B5 | 3.28 | 5.44 (active) | 3.84 (active)
6 | B6 | -1.13 (inactive) | 2.8 | 0.514 (inactive)
7 | B7 | 4.25 (active) | 6.14 (active) | 5.98 (active)
8 | B8 | 0.109 (inactive) | 0.367 (inactive) | 0.143 (inactive)
9 | B9 | -1.22 (inactive) | -1.49 (inactive) | -1.3 (inactive)
10 | B10 | -0.869 (inactive) | -0.151 (inactive) | 0.67 (inactive)
11 | B11 | -0.916 (inactive) | -1.39 (inactive) | -1.93 (inactive)
12 | B12 | 9.78 (active) | 11 (active) | 9.29 (active)
13 | B13 | -1.62 (inactive) | -0.803 (inactive) | -0.675 (inactive)
14 | B14 | 7.94 (active) | 7.89 (active) | 8.14 (active)
15 | B15 | 0.826 (inactive) | 3.34 | 3.78 (active)
16 | B16 | 0.51 (inactive) | 2.13 | 2.17
17 | B17 | 7.01 (active) | 6.9 (active) | 10.1 (active)
18 | B18 | -1.61 (inactive) | -0.956 (inactive) | 0.174 (inactive)
19 | B19 | -1.16 (inactive) | -0.537 (inactive) | 0.0214 (inactive)
20 | B20 | 0.837 (inactive) | 3.93 (active) | 3.31
21 | B21 | 7.83 (active) | 9.33 (active) | 8.84 (active)
22 | B22 | 10.8 (active) | 12.7 (active) | 11.5 (active)

Row | Sequence | furin cleavage Z-score (7.5 min) | furin cleavage Z-score (15 min) | furin cleavage Z-score (30 min)
23 | B23 | 0.304 (inactive) | 0.942 (inactive) | -0.474 (inactive)
24 | B24 | -0.459 (inactive) | -0.712 (inactive) | -0.977 (inactive)
25 | B25 | -0.904 (inactive) | -1.39 (inactive) | 0.896 (inactive)
26 | B26 | 0.132 (inactive) | -0.98 (inactive) | -1.37 (inactive)
27 | B27 | -0.826 (inactive) | 0.557 (inactive) | 1.78
28 | B28 | 8.67 (active) | 10.1 (active) | 6.23 (active)
29 | B29 | 6.03 (active) | 6.9 (active) | 7.81 (active)
30 | B30 | 5.87 (active) | 6.56 (active) | 5.23 (active)
31 | B31 | -1.27 (inactive) | -0.817 (inactive) | -0.177 (inactive)
32 | B32 | 5.14 (active) | 4.44 (active) | 2.79
33 | B33 | -0.179 (inactive) | -0.988 (inactive) | -0.748 (inactive)
34 | B34 | -0.809 (inactive) | -0.763 (inactive) | -1.97 (inactive)
35 | B35 | -0.763 (inactive) | -1.25 (inactive) | -0.298 (inactive)
36 | B36 | -0.828 (inactive) | -0.615 (inactive) | -0.629 (inactive)
37 | B37 | 10.4 (active) | 12.6 (active) | 8.83 (active)
38 | B38 | 0.0385 (inactive) | 0.416 (inactive) | -0.694 (inactive)
39 | B39 | -0.953 (inactive) | 0.314 (inactive) | 0.019 (inactive)
40 | B40 | -0.917 (inactive) | 0.614 (inactive) | 0.838 (inactive)
41 | B41 | 7.52 (active) | 6.56 (active) | 6.64 (active)
42 | B42 | 3.99 (active) | 5.02 (active) | 5.53 (active)
43 | B43 | 6.46 (active) | 7.09 (active) | 5.86 (active)
44 | B44 | 1.89 | 0.659 (inactive) | 3.08

Source: the supplement of paper PMC3545927
